Screening data from PubChem BioAssay.
eIF4E-4G inh: eIF4E–eIF4G protein interaction inhibitors, primary screen, biochemical, uHTS, TR-FRET, eIF4GI fragment; Eukaryotic translation initiation factor 4E (Mus musculus) + Eukaryotic translation …; TR-FRET eIF4E-eIF4GI(517-606) binding, 2 h; inhibition, % at 21.7 µM; actives 0.37% (n = 220,000); AID 782, 2007;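 active = inhibition above about 30%, limit read from the data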;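 note: 0% = full FRET control wells and 100% = background wells lacking eIF4GI fragment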
PABP polyA inh: PABP poly(A) RNA binding inhibitors, primary screen, biochemical, fluorescence polarization, uHTS. Polyadenylate-binding protein 1 (Homo sapiens), P11940. inhibition, % at 35 µM. actives 1% (n = 290,000). AID 2014, 2009;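 note: calls also rest on retests at 20 µM and on dose response follow-up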
PABP1 MLLE inh: inhibitors of PABP1 MLLE–PAM2 peptide binding, primary screen, biochemical, fluorescence polarization, FITC-PAM2, GST-MLLE | inhibition, % at 20 µM | actives 0.36% (n = 360,000); in the data active = inhibition above about 35%, passing the limit was not always enough;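 note: plate controls were DMSO wells with GST-MLLE for no effect and wells lacking GST-MLLE protein for full effect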
eIF4H FP inh: human eIF4H binding inhibitors, primary screen, translation initiation inhibitor project, biochemical, uHTS, fluorescence polarization; eIF4H fluorescence polarization binding assay; inhibition, % at 35 µM; actives 0.94% (n = 290,000);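 note: calls also rest on retests at 20 µM and on dose response follow-up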
PERK inh: block of dimerizer-induced PERK translation repression, primary screen, PERK inhibitor project, CHO PERK-DD cells, SEAP luminescence, HTS; CHO PERK-DD fusion, SEAP luminescence translation reporter; inhibition, % at 5.6 µM; actives 0.17% (n = 220,000); AID 1416, 2008;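 active = inhibition above the mean inhibition of all tested compounds plus 3 SD, set separately per screening campaign, cut at about 2.9% in these data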;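 note: PERK kinase domain activated by AP20187 dimerizer at 100 nM; 0% = DMSO with dimerizer and 100% = rapamycin at 8.4 µM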
* = called active by the depositor; ? = inconclusive; / = no result given; + = active, no number; [ ] = remark or other dose. Hits are enriched below; roughly 1.6% of the tested compounds scored in any of these assays. Unless noted, the rule behind the calls is not given here.

SMILES | eIF4E-4G inh | PABP polyA inh | PABP1 MLLE inh | eIF4H FP inh | PERK inh
FC(F)(F)c1cccnc1N1CCN(c2ncnc3nc[nH]c23)CC1 | -5.8 | -3.4 | 5.2 | 7.3 | 0.9
C=CCNC(=O)CSc1nc2sccc2c(=O)n1-c1ccccc1 | / | 0.6 | -20.3 | 1.5 | /
COC(=O)CSC1=C(C#N)C(=O)NC(c2ccccc2)S1 (stereo not drawn) | 2.7 | 11.2 | 41.7* | -5.3 | 0.5
Cc1cc(C(=O)CSc2nc3ccccc3o2)c(C)n1CC1CCCO1 (stereo not drawn) | 0.5 | 68.5* | -6.9 | 52.0* | -1.4
O=c1[nH]ncc(N/N=C\c2ccncc2)c1Cl | -1.2 | -1.3 | -0.1 | -9.0 | 0.8
Cc1ccc(C(=O)C(C)Sc2nnc(N)s2)cc1 (stereo not drawn) | 5.3 | -0.5 | 0.2 | -3.0 | 1.1
Nc1nnc(CC(=O)Nc2ccccc2)s1 | 3.7 | 8.2 | -22.9 | -0.3 | 3.0*
Cc1[nH]c2ccccc2c1/C=N/NC(=O)c1cccc(F)c1 | -2.9 | -4.3 | 2.9 | 5.9 | -0.1
CCC(C)NS(=O)(=O)c1ccc(N)cc1 (stereo not drawn) | -0.9 | -5.9 | 3.7 | 2.5 | 0.1
CCN1C(=O)CC(N2CCOCC2)C1=O (stereo not drawn) | 5.4 | 1.2 | 4.9 | 1.6 | 3.0*
O=C(O)c1cccc(S(=O)(=O)Nc2ccc3c(c2)OCO3)c1 | 5.3 | 12.2 | 38.3* | 6.6 | 0.8
CNC(=O)/C(C#N)=C\c1ccc(CNS(=O)(=O)c2ccc(Cl)cc2)o1 | 6.7 | 62.5* | -109.2 | 3.3 | 0.6
O=C(NC1CCCCC1)C1CCN(c2cnccn2)CC1 | 39.8* | -8.9 | 1.8 | -3.4 | 0.6
Oc1c(C=NCc2ccccc2)sc2ccccc12 | -2.6 | -3.8 | 41.9* | 1.9 | 0.0
Cc1noc(/C=C/Nc2ccc(F)cc2F)c1[N+](=O)[O-] | -2.8 | 15.7 | 50.1* | 69.8 | 0.9
O=C(/C=N/O)Nc1cccnc1 | 0.4 | 7.9 | -1.7 | 2.3 | 1.1
O=C(NC1CCCC1)c1cnc2n(c1=O)CCS2 | 95.2*[fluorescence artefact?] | 7.1 | 0.6 | -7.8 | -1.0
CCNc1ccc(C(=O)OCC(=O)NC(C)c2ccccc2)cc1[N+](=O)[O-] (stereo not drawn) | 46.1* | -2.2 | -42.8 | -10.3 | 0.3
O=C(Cn1cc(COc2ccccc2C(F)(F)F)nn1)c1ccc(O)cc1 | / | / | 8.3 | / | /
NNC(=O)c1ccc(N2CCc3ccccc32)c([N+](=O)[O-])c1 | -2.5 | 4.8 | -17.3 | 4.5 | 0.9
CCc1cccc(NS(=O)(=O)c2ccc3c(c2)NC(=O)CC(=O)N3)c1 | -0.4 | 18.8 | 21.9 | -4.6 | 0.5
C#CCOCCOCCOCCNc1nc(N2CCN(C(=O)[C@H](CCCCN)n3cc([C@@H](N)CC(C)C)nn3)CC2)nc(N2CCN(C(=O)[C@H](Cc3ccc(O)cc3)n3cc([C@@H](N)CC(C)C)nn3)CC2)n1 | 3.8 | 44.7 | / | 40.9 | 0.4
O=C1c2c(O)cccc2Cc2cccc(O)c21 | / | / | 46.2* | / | /
CNC(=O)c1c(N)sc2c1CCCCC2 | -7.2 | 128.2* | / | 123.8* | -0.2
Cc1ccc2c(c1)c1n[nH]c(=S)nc1n2CCc1ccccc1 | / | 5.6 | 40.5* | -3.6 | /
SMILES | eIF4E-4G inh | PABP polyA inh | PABP1 MLLE inh | eIF4H FP inh | PERK inh
CC1=NN(Cc2ccccc2)C(=O)/C1=C\c1ccc(N(C)C)cc1 | 3.8 | -19.0 | -25.3 | -26.4 | 0.7
CCCCOC(=O)c1ccc(N)cc1 | 1.8 | 118.4* | -9.3 | + | 1.0
COCCn1cnc2c1c(=O)n(CC(=O)O)c(=O)n2Cc1ccccc1 | / | -5.7 | 4.3 | -1.3 | /
O=C(O)c1ccccc1-c1ccc(/C=c2\sc3nc4cc(Br)cnc4n3c2=O)o1 | 23.0 | 50.6* | -125.2 | 77.4* | 0.7
C=CCSC1=N/C(=C\C=C\c2ccco2)C(=O)S1 | 7.7 | 75.9* | 2.5 | 96.0* | 1.7
COc1ccc(-c2noc(CSc3nc(-c4ccccc4)cc(=O)[nH]3)n2)cc1 | -55.1 | 34.6 | -112.3 | -8.5 | 1.6
N#CC1=C2SCN(c3ccccc3)CN2C(=O)CC1c1c(Cl)cccc1Cl (stereo not drawn) | -4.5 | 5.5 | -5.7 | -2.2 | 1.2
O=C(NC(=S)Nc1ccc(CN2CCOCC2)cc1)c1ccc([N+](=O)[O-])cc1 | 1.3 | -1.3 | 51.6* | -5.4 | 0.2
COc1ccc(NC2=Nc3ccccc3N[C@@]23C[C@H]2CCCC(=O)N4CC[C@@H](C3)[C@@H]24)cc1 | / | / | 10.6 | / | /
Cc1noc(C)c1C(=O)Nc1ccc(-c2nnc3n2CCCCC3)cc1 | / | / | -15.8 | / | /
CC(C)(C)CC(=O)Nc1ccc(-c2nnc3n2CCCCC3)cc1 | / | 62.5* | 3.5 | 77.6* | /
Cc1cccc(C)c1NC(=O)c1cccc(COc2cc(Cl)ccc2Cl)c1 | -2.8 | 0.5 | -3.1 | -6.8 | 0.8
Cc1c(/C=C(\C#N)c2nn(-c3ccccc3)c(N)c2C#N)c2ccccc2n1Cc1ccc(F)cc1 | -6.6 | 68.5* | -38.6 | 51.6* | -0.4
COc1ccc(NC(=O)c2c(F)cccc2F)cc1S(=O)(=O)Nc1ccc(Br)cc1 | -10.1 | 10.1 | -5.7 | -4.7 | -0.3
CCOc1ccc(NC(=NCc2ccc3c(c2)OCO3)SC2CC(=O)N(c3ccc(C(=O)O)cc3)C2=O)cc1 (stereo not drawn) | 1.6 | 9.4 | -0.8 | -3.7 | 1.5
COc1cc(-c2noc(C)c2/C=C/c2cccc([N+](=O)[O-])c2)cc(OC)c1OC | / | -11.6 | -9.9 | -8.3 | /
CC(C(=O)O)N1C(=O)/C(=C/C=C/c2ccco2)SC1=S (stereo not drawn) | / | 86.8* | 15.6 | 88.8* | 0.1
CCOc1ccc(S(=O)(=O)Nc2cc(SCC(=O)O)c(O)c3ccccc23)cc1 | / | 11.9 | 34.0 | -5.1 | /
CC(=NO)c1ccc2c(c1)Cc1cc([N+](=O)[O-])ccc1-2 | / | / | -0.9 | / | /
O=C(Nc1c(-c2ccccc2)nc2ccc(Cl)cn12)c1cccs1 | 3.9 | + | -10.8 | 50.6* | 0.7
COc1ccc2oc(=O)c(C(=O)OCc3ccccc3)cc2c1 | / | 6.6 | 43.4* | -3.6 | /
